Assay outcomes from PubChem BioAssay.
D1 potentiator = potentiators of human D1 dopamine receptor; P21728; HEK293 TREx D1 cells, calcium flux, dopamine EC20 potentiation; potentiation, % at 10 µM; 0.036% of 360,000 active; in the data active = potentiation above about 30%; note: 0% is about no effect
Target sequence (P21728 whole entry, looked up): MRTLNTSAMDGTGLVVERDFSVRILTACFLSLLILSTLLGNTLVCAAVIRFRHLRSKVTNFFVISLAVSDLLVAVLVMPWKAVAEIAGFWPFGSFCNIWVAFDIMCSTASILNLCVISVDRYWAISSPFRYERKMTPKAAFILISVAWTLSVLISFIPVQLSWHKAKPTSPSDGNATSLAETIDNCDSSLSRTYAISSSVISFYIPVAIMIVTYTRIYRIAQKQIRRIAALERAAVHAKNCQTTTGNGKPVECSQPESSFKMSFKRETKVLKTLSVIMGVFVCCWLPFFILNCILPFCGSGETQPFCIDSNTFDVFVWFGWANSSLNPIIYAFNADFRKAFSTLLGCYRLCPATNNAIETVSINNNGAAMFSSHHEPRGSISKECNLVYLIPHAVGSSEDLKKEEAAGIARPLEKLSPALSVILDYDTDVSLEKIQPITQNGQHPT
D1 ag = activates the human D1 dopamine receptor; P21728; HEK293 T-REx D1 cells, calcium flux, agonist mode; activation, % at 2 µM; 1% of 360,000 active; AID 504660; note: 0% is about no effect
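Tetracycline-induced HEK293 TREx D1 cells, force-coupled to calcium signalling, were dye-loaded with a no-wash calcium kit. Compound was pin-added after a 10 s baseline. Fluorescence was read kinetically at 1 cycle/s for 180 s, with calcium rises flagged as agonism.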
D1 antagonist = antagonists of human D1 dopamine receptor; HEK293 TREx D1 cells, calcium flux, dopamine EC80; stronger effect = lower value; activity change, negative = inhibition, % at 10 µM; 3.2% of 360,000 active; AID 504652; in the data active = activity change below about -30%; note: % is set by controls: 0 for no effect and ±100 for the full control effect
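Using tetracycline-induced force-coupled D1 Hek293 cells and a calcium dye, signals were followed for 180 s after compound, then for 180 s after EC80 dopamine, to detect inhibitors.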
TRHR agonist = agonists of human TRH receptor; AID 493084; TRHR cells, calcium flux fluo-8, FDSS agonist mode; activation, % at 2 µM; 0.18% of 360,000 active; note: 0% is about no effect
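Read-out: compound-evoked intracellular calcium rise in TRHR cells, fluo-8 dye, kinetic FDSS fluorescence at 1 s/cycle following a 10-cycle baseline. Cells cultured overnight before dye loading (30 min–1.5 h, RT).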
TRHR PAM = allosterically enhances the human TRH receptor; AID 493056; 0.66% of 360,000 active; TRHR cells, fluo-8 calcium fluorescence, EC20 TRH enhancement; P34981; enhancement, % at 2 µM; in the data active = enhancement above about 30%; note: 0% is about no effect
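Enhancer read-out: after compound pinning and an initial kinetic agonist-mode read, an EC20 of TRH (10 nM final) was injected and fluo-8 calcium signal (Ex 480/Em 530) followed at 1 s/cycle for 100 cycles in TRHR-expressing cells.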
GRP78 ERSR act = induces the endoplasmic reticulum stress response in human glioma cells | U87-MG GRP78 promoter luciferase reporter, 16 h | 0.02% of 420,000 active | Potency, µM, for inactives: at the highest dose activation, most hits filed as activators; active = well fitted activation curve with a large enough effect; note: potency is the fitted concentration of half-maximal effect; series mostly up to about 76 µM; % of control where 0% means no effect; nearly all actives have a fitted effect of over 35% in size
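ERSR induction read as luciferase luminescence (Bright-Glo, 10 min at room temperature) in stably transfected human U87-MG glioma cells exposed to compounds for 16 h, using GRP78 as sensor.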
Numbers without * were called inactive; nt = no result shown; ! = a repeat was not active. Hits are enriched below; roughly 4% of the tested compounds scored in any of these assays. Cut-off read from the data, not from the text of the source, unless noted: active = activation above about 30%; inactive = the rest.

SMILES	D1 potentiator	D1 ag	D1 antagonist	TRHR agonist	TRHR PAM	GRP78 ERSR act
CCn1nc(-c2ccccc2C)nc2c(=O)n(C)c(=O)nc1-2	nt	nt	nt	nt	nt	-8.7%
CCc1ccccc1NC(=O)c1cc2sc(Cl)cc2n1CC	-4.0	2.3	-3.5	0.1	-6.1	1.1%
CC(C)(C)OC(=O)NS(=O)(=O)NCc1ccco1	nt	nt	nt	nt	nt	-5.7%
CCOc1cc(N(CC)CC)ccc1/C=C(/C#N)c1nc2ccccc2[nH]1	5.0	57.5*	5.2	40.9*	11.9	5.2%
CCOC(=O)C[N+](C)(C)CCOC1CC2CCC1(C)C2(C)C (configuration not stated)	-2.7	4.1	-7.9	0.1	3.1	-4.0%
COc1ccc(NS(=O)(=O)c2csc(C(=O)Nc3ccccc3)c2)cc1	-4.7	17.5	-42.0*	-0.9	0.4	-6.9%
O=C(OC1CCCCC1=O)c1ccc(S(=O)(=O)Nc2ccccc2)cc1 (configuration not stated)	1.6	35.3*	-9.8	1.3	12.6	-1.6%
O=c1oc2cc(O)ccc2cc1-c1nc(-c2ccc(Cl)c(Cl)c2)cs1	3.0	45.7*	7.2	19.0	2.0	-1.5%
Cc1cc(CNC(=O)C2CCC(=O)N(CCc3cccc(F)c3)C2)nn1C (configuration not stated)	-1.2	2.0	1.1	0.8	8.3	-5.5%
COc1ccc(CCNC(=O)Cn2cnc3sc(C)c(-c4ccc(F)cc4)c3c2=O)cc1OC	-5.9	33.9*	nt	5.4	-12.9	2.7%
COc1ccc(NC(=O)n2ncc3c(C)cccc32)cc1	4.3	5.5	-5.6	-0.3	-8.1	11.7%
COc1ccc(C(OC(=O)c2ccco2)C(=O)NC(C)(C)C)cc1 (configuration not stated)	-3.6	-0.7	6.3	1.7	29.9	-3.7%
CN(c1ccccc1)S(=O)(=O)c1ccc(Cl)c(C(=O)Nc2ccncc2)c1	-7.5	15.3	-15.4	-0.4	-0.6	-1.8%
COc1ccc(/C=C(/NC(=O)/C=C/c2ccccc2)C(=O)O)cc1	6.2	-1.5	14.3	0.2	34.5*	1.9%
Cc1ccc(C)c(NCC(O)c2ccccc2)c1 (configuration not stated)	-2.1	-0.8	2.1	0.1	1.8	0.9%
Cc1cccc(N2CCN(C(=O)CCCn3c(=O)[nH]c4ccsc4c3=O)CC2C)c1 (configuration not stated)	-2.5	1.5	2.8	-0.5	3.9	-2.8%
C/C(=N\NC(=O)CSCc1ccccc1Cl)c1cc(O)ccc1O	-9.4	5.2	-36.5*	0.7	-0.9	-0.5%
Cc1ccc(NC(=O)CSCC(=O)Nc2ccc(N3CCOCC3)c(Cl)c2)cc1	-4.2	5.4	-33.6*	-1.0	6.3	2.9%
Cc1ccc(OCC(=O)NNC(=O)Cc2ccc(S(=O)(=O)N3CCOCC3)s2)cc1	-2.3	1.6	-49.3*	-0.3	-6.6	-1.6%
CC(C)=NO[C@@H](C)c1cn([C@@H]2COC[C@@H]2O)nn1	nt	nt	nt	nt	nt	-3.9%
O=C(COc1ccccc1O)NCCN1CCOCC1	3.0	2.3	25.3	-0.6	8.3	-1.2%
CCCNC(=S)N1CCN(c2nc(-c3ccc(C)cc3)cs2)CC1	-4.8	6.7	-35.0*	-0.2	23.8	-6.8%
COc1ccc(OC(C)C(=O)Nc2cccc(OC)c2)cc1 (configuration not stated)	-2.2	10.7	-6.1	-2.9	-4.9	-3.4%
Cc1ccc(OCc2cc(C(=O)NCc3ccc(OC(F)(F)F)cc3)no2)cn1	1.5	51.5*	-27.1	2.2	1.9	6.3%
COc1ccc(CNCCC(c2ccc(OC)cc2)c2ccccc2OC)cc1 (configuration not stated)	-1.1	30.4*	-4.4	0.9	3.5	-2.2%
SMILES	D1 potentiator	D1 ag	D1 antagonist	TRHR agonist	TRHR PAM	GRP78 ERSR act
COc1ccc(CCN2CCC(CNC(=O)c3cnn(-c4ccc(C)cc4)c3C3CCN(C(=O)OC(C)(C)C)CC3)CC2)cc1	-6.8	57.8*	-29.4	-1.2	13.0	-2.3%
COc1cccc(OCc2nc3ccccc3n2Cc2ccccc2C)c1	0.5	39.9*	-11.0	5.2	-8.9	-3.4%
COc1cc2[nH]cc(C(=O)NCCc3ccccc3)c(=O)c2cc1OC	-7.5	-0.2	-32.2*	-1.4	2.5	-2.6%
O=C(COc1ccccc1)N(Cc1cccnc1)c1nc2ccc(Cl)cc2s1	-0.3	5.4	nt	0.5	0.3	-3.6%
O=C(C[N+]12CN3CN(CN(C3)C1)C2)c1ccc(O)c(O)c1	nt	nt	nt	nt	nt	-4.4%
COc1ccc(S(=O)(=O)NC(N)=NCCc2ccccc2OC)cc1	-6.2	1.9	-52.6*	0.2	-6.2	-3.7%
COc1ccc(C)cc1S(=O)(=O)N1CCCCCC1	4.3	0.3	3.9	-0.4	1.3	-2.1%
CCOc1ccccc1OCCN1CCC(Cc2ccccc2)CC1	-15.8	27.6	-22.3	-0.6	-1.2	-1.6%
Cc1ccc2scc(N3CCN(c4ccccc4)CC3)c(=O)c2c1	-0.7	2.3	-6.5	-0.1	5.1	2.4%
CC(C)c1ccc(N(CC(=O)NCCSCc2ccco2)S(C)(=O)=O)cc1	5.3	2.0	-60.8*	-0.2	-2.5	0.7%
O=C(CCc1nnc(CCCCc2ccccc2)o1)N1CCC(N2CCCC2)CC1	3.3	2.4	-3.4	3.2	1.3	-2.9%
Cc1ccc(C(=O)c2coc3ccc(O)c(Cl)c23)cc1	0.1	1.8	-1.2	-1.9	9.9	-5.1%
CCN(CC)c1ccc(/C=C2\C(=N)N3N=C(CC(=O)N4CCOCC4)SC3=NC2=O)cc1	-0.2	115.3*	11.6	33.7*	-5.0	-2.5%
O=C(CSc1nc2ccccc2c(=O)n1NC(=O)Cc1ccccc1)NCc1ccccc1	-8.8	6.5	-32.2*	-0.3	-4.0	1.1%
CC(=O)Nc1ccc(S(=O)(=O)Nc2ccc3c(c2)CCC3)cc1	-8.2	51.7*	-55.6*	-1.2	26.9	-3.4%
O=C(Cn1cc(C(F)(F)F)ccc1=O)N1CCN(S(=O)(=O)c2ccccc2)CC1	-0.3	0.5	-4.0	-0.8	39.6*	-8.2%
CN1/C(=C/C(=O)COC(=O)C2COc3ccccc3O2)C(C)(C)c2ccccc21 (configuration not stated)	nt	nt	nt	nt	nt	-4.9%
CN(C)S(=O)(=O)c1cccc(NC(=O)Cc2ccc(Cl)cc2)c1	-6.2	20.8	-31.9*	0.3	-3.1	-5.5%
COc1ccc(-n2ccnc(NCCc3ccc(S(N)(=O)=O)cc3)c2=O)cc1Cl	-0.3	2.3	16.5	0.2	-7.3	-2.1%
COc1ccc(CNC(=O)C2CCN(S(=O)(=O)c3ccc(C)cc3)CC2)cc1	3.5	0.6	-0.7	-0.7	0.2	-3.4%
CCC(C)(C)n1nnnc1C(C(C)C)N(Cc1cccnc1)Cc1ccco1 (configuration not stated)	2.5	-0.7	-44.4*	-0.4	20.9	-3.6%
CC(=O)Nc1cc(C(F)(F)F)ccc1Oc1cccc(Br)c1	-11.8	30.3*	-5.1	-0.9	2.8	-8.2%
